Rows were chosen to be rich in hits. Some 1.4% of all compounds tested hit in one or more screens of this group.
Nrf2 ARE act = qHTS of Nrf2 Activators; AREc32 ARE-luciferase reporter (MCF7-derived line), luminescence, 24 h; Potency, µM (doses to about 46.1 µM), actives largely listed as activators; hit rate 0.31% among 410,000; also: nearly all actives have a fitted effect of over 65% in size
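AREc32 cells carrying an ARE-driven firefly luciferase, 1000 cells/well in OPTI-MEM with 5% FBS, dosed after overnight attachment and incubated 24 hr at 37 deg C. Steady-Glo luminescence read after 30 min at RT.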
Chronic BCR inh = qHTS Assay to Find Inhibitors of Chronic Active B-Cell Receptor Signaling; ABC-DLBCL IkBa-CBG/CBR reporter, luminescence ratio, 4 h; Potency, µM (top dose mostly 46.1 µM), actives largely listed as inhibitors; hit rate 0.05% among 340,000; AID 493014, 2011; active = well fitted inhibition curve with a large enough effect in the signal ratio, with a control signal flat, not every such curve was filed as active; inconclusive = small, poorly fitted or top-dose-only effect, or effect the other way, or a change in a side signal; the % refers to the signal ratio
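Concentration-response series (up to 46 uM) were applied to TMD8 dual-reporter cells for 4 h at 37C with doxycycline. Green/red ratio, after filter-overlap correction, defined %Activity; red signal alone was normalised to basal cells and zero luminescence.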
IL2 activator = qHTS of IL-2 Activators. IL-2 activation reporter assay, cell-based qHTS; stimulated with anti-CD3/CD4/CD28 beads; in transgenic mouse T cells. activation, % (series mostly up to about 46 µM). hit rate 0.065% among 360,000. AID 652025, 2013; in the data active = activation above about 50%; inconclusive = mostly about 30% to 49%
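Quantitative HTS in unstimulated transgenic mouse T cells, with memory T cells as non-tolerant control and PMA/ionomycin as tolerance-bypass control. Compound pretreatment lasted 60 minutes before 18 h bead stimulation; EGFP/DsRed fluorescence read.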
Integrin act MD = qHTS for Activators of Integrin-Mediated Alleviation for Muscular Dystrophy. alpha7betagal myoblasts, beta-gal FDG fluorescence, 48 h. Potency, µM (titrated, usually from 38.3 µM), hits mostly activators. hit rate 0.064% among 350,000; also: nearly all actives have a fitted effect of over 60% in size
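alpha7betagal+/- myoblasts (passage 13, 250/well) treated 48 h at 37C with compounds at 1:260 dilution of DMSO stock. Lysed, then beta-galactosidase activity read as FDG fluorescence (ex 480/em 540) after 30 min, with pre-read for autofluorescence.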
BRCA1 expr up = qHTS Assay to Identify Small Molecule Activators of BRCA1 Expression | hit rate 1.1% among 380,000 | MCF7-BRCA1-FFLuc reporter, luminescence, 48 h; response scale: scaled: vehicle 0%, 10 µM genistein 100% | Potency, µM (doses to about 46.1 µM), hits mostly activators; also: nearly all actives have a fitted effect of over 80% in size
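MCF7 cells carrying a BRCA1-firefly luciferase reporter (2000 cells/well, phenol-red free MEM) were attached for 2 h at 37 °C, then given compounds for 48 h. Luminescence was read 15 min after luciferase reagent; activity normalized to genistein (10 microM) and DMSO.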
N370S GC mod = qHTS Assay for Inhibitors and Activators of N370S glucocerebrosidase as a Potential Chaperone Treatment of Gaucher Disease. Potency, µM (titrated, usually from 59.4 µM), hits mostly inhibitors. Lysosomal acid glucosylceramidase (Homo sapiens), P04062. N370S GC spleen homogenate, 4MU-glucoside fluorescence. AID 2101, 2009. hit rate 0.092% among 330,000
Numbers stand for hits; – = inactive; ? = inconclusive; · = no result shown; ! = a repeat was not active; [ ] = another dose, or the depositor's remark. Unless noted, calls follow the shape of the dose curve; as a rule, active = well fitted curve in the direction sought with a large enough effect; inconclusive = small, poorly fitted or top-dose-only effect, or another doubt; inactive = no such curve, though single readings can be large; an effect the other way counts as inactive or inconclusive.

SMILES | Nrf2 ARE act | Chronic BCR inh | IL2 activator | Integrin act MD | BRCA1 expr up | N370S GC mod
N#C/C(=C\c1ccc(-c2nc3ccccc3s2)o1)C(N)=O | 11µM | – | – | – | – | –
O=C(CNC(=S)N(CCCN1CCOCC1)Cc1cccs1)NC1CCCCC1 | – | – | – | – | – | ?
Cc1cc(-n2c(C)cc(C(=O)CSc3nncn3C(C)C)c2C)no1 | – | – | – | – | – | –
Clc1ccccc1CONc1ncnc2nonc12 | – | – | – | – | 10µM | –
CCCN1C(=O)/C(=C/c2ccc(N3CCCC3)c(C)c2)NC1=S | – | – | – | – | – | –
O=C(CSc1ccccc1)N1CCc2ccccc21 | – | ? | – | – | ? | –
Cn1cccc1CNC(=O)Nc1ccc(Cl)c(Cl)c1 | – | – | – | – | 2.2µM | –
COc1ccc(/C=C/C(=O)c2ccc(O)cc2)cc1 | ? | ? | – | – | ? | –
O=C(NCCc1ccccc1)c1cccc(Br)c1 | – | ? | – | – | 13µM | –
COc1ccc(-c2ccc(-c3nnn(CC(=O)N4CCOCC4)n3)cc2)cc1 | – | ? | – | – | 1.41µM | –
CC(C)(C)C(=O)Oc1ccc2cc(-c3ccc4ccccc4n3)c(=O)oc2c1 | – | – | – | – | 14µM | –
CN1CCOc2ccc(S(=O)(=O)N3CCN(S(=O)(=O)c4c(F)cccc4F)CC3)cc21 | · | ? | · | · | · | –
CC1(C)CCC(=O)N2CC[C@H]3C[C@H](OC(=O)Nc4ccc5c(c4)OCO5)C[C@@H]1[C@H]32 | – | – | – | – | 11.2µM | –
CN(C)c1cccc(C(=O)N/N=C/c2ccsc2)c1 | – | ? | – | – | 10µM | –
O=C(NCc1ccc2c(c1)OCO2)C(=O)Nc1cc2c3c(c1)CC(=O)N3CCC2 | – | ? | – | – | – | –
O=c1cc(-c2ccccc2)oc2cc(O)ccc12 | – | · | – | – | 10µM | –
COCCN1C=C(C(=O)OC)C(c2cc(Br)c(OC)c(OC)c2)C(C(=O)OC)=C1 | – | ? | – | – | – | ?
O=S(=O)(Nc1cccc(-c2ccc(N3CCCCCC3)nn2)c1)c1ccccc1Cl | – | ? | – | – | – | –
O=C(CSc1ccc(F)cc1)NC1CCCCC1 | – | – | – | – | 11.2µM | –
Cn1c(-c2cc3ccc(OC(=O)C(C)(C)C)cc3oc2=O)nc2ccccc21 | – | – | – | –[7.66 µM] | ? | ?
Cc1nc2ccc(NC(=O)c3cccs3)cc2s1 | ? | ? | – | – | 6.31µM | –
Fc1ccc(-c2cn3cc(Cc4ccccc4)sc3n2)cc1 | – | · | · | · | · | ·
O=C(CN1CCN(S(=O)(=O)c2ccc(Br)cc2)CC1)N/N=C/c1ccc(Cl)c([N+](=O)[O-])c1 | ? | ? | – | – | – | –
Cc1ccsc1/C=N/N=C/c1sccc1C | ? | – | – | ? | 2.2µM | –
O=C(COC(=O)c1ccccc1)NC12CC3CC(CC(C3)C1)C2 | – | – | – | – | – | ·
SMILES | Nrf2 ARE act | Chronic BCR inh | IL2 activator | Integrin act MD | BRCA1 expr up | N370S GC mod
COCC1CCN(C(=O)c2ccc3oc(CCCc4ccccc4)nc3c2)C1 (centres undefined) | – | – | – | – | – | –
O=C(Nc1ccc2c(c1)OCCO2)NC12CC3CC(CC(C3)C1)C2 | – | – | – | – | 3.5µM | ?
O=C(Nc1nccs1)c1ccc2sc([C@H]3C[C@H](O)[C@@H](CO)O3)nc2c1 | – | · | – | · | 13µM | ·
COc1ccc(NC(=O)Nc2cccs2)cc1OC | – | ? | – | – | – | –
COc1ccc(Cn2c3ccc(OC)cc3c3nc4ccccc4nc32)cc1 | – | – | 267 | – | – | –
O=C(CN1C(=O)S/C(=C\c2cccc(Cl)c2)C1=O)NC1C=CS(=O)(=O)C1 (centres undefined) | – | – | – | – | – | –
Clc1ccc(OCc2nc3ccccc3[nH]2)cc1 | – | ? | – | – | 3.2µM | –
O=C(CCCC(=O)c1ccc(F)cc1)c1ccc(F)cc1 | – | ? | – | – | 2.5µM | –
O=C(/C=C/c1ccc2c(c1)OCCO2)c1ccccc1 | ? | ? | – | – | 7.1µM | –
O=C(c1cnccn1)N1CCc2ccccc2C1 | – | – | – | – | – | –
C[C@@H](CO)NC(=O)c1ccc2c3n(nc2c1)-c1ccc(Cl)cc1CO3 | – | – | – | – | ? | –
COc1ccc(-c2nnc3c4ccccc4c(C)nn23)cc1 | 4.5µM | – | – | – | – | ?
O=C(CN1CCN(S(=O)(=O)c2ccc(Br)cc2)CC1)N/N=C/c1cc([N+](=O)[O-])ccc1Cl | 13µM | ? | – | – | – | –
Cc1ccc(NC(=O)CN2C(=O)CCn3nc(-c4cccn4C)cc32)c(Cl)c1 | – | · | · | · | · | ·
COc1cccc(C2=N/C(=C\N(C)C)C(=O)O2)c1 | – | – | – | – | 11µM | –
Cc1ccc(C(=O)Nc2ccccc2)cc1S(=O)(=O)Nc1ccccc1 | – | · | · | · | · | ·
COCCCNc1nc2ccccc2nc1NS(=O)(=O)c1ccc(C)cc1C | – | – | – | – | – | –
Fc1ccccc1-c1nc(-c2ccncc2)no1 | 13µM | ? | – | – | – | –
Cc1cc(I)ccc1Nc1nc(NCCN2CCOCC2)nc(N2CCOCC2)n1 | · | · | · | · | – | ·
O=c1cc(-c2ccc(O)cc2)oc2cc(O)cc(O)c12 | – | · | – | · | 22.4µM | ?
COc1ccccc1N1CCN(c2ccnc3cc(Cl)ccc23)CC1 | – | 20µM | – | – | – | –
O=C(Nc1nnc(Cc2ccccc2)s1)C1CCN(C(=O)c2cccs2)CC1 | · | · | · | · | – | ·
Cn1cccc1C(=O)NCCc1ccc(Cl)cc1 | – | ? | – | – | 7.1µM | –
O=C(COc1ccc(Br)cc1Cl)NC(=O)Nc1ccc2c(c1)OCCO2 | – | – | – | – | 11µM | –
O=C(c1ccco1)n1nc(-c2ccccc2)nc1SCc1ccccc1 | – | ? | – | – | 2.8µM | –
Cc1cc(O)c(C(=O)/C=C/c2cccc([N+](=O)[O-])c2)c(=O)o1 | 22.4µM | – | – | – | – | –

Compound activity deposited in PubChem by National Center for Advancing Translational Sciences (NCATS).
